PAFAH2 FP inh: PAFAH2 (human) inhibition | recombinant PAFAH2, FP-rhodamine activity probe, fluorescence polarization | inhibition, % at 3.39 µM | 340,000 tested, 0.99% active | AID 492956;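 active means inhibition above the mean over all tested compounds plus 3 SD, cut at about 30% in these data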;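 further: inhibitors block probe labeling of enzyme so polarization drops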
pPAFAH FP inh: inhibitors of human plasma PAF acetylhydrolase (pPAFAH). recombinant pPAFAH, FP-rhodamine probe fluorescence polarization. inhibition, % at 3.39 µM. 330,000 tested, 1.5% active;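 active means inhibition above the mean inhibition across the screen plus 3 SD, cut at about 25% in these data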;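 further: inhibitors block binding of the rhodamine activity-based probe so polarization drops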
Target sequence (Q13093 whole entry, looked up): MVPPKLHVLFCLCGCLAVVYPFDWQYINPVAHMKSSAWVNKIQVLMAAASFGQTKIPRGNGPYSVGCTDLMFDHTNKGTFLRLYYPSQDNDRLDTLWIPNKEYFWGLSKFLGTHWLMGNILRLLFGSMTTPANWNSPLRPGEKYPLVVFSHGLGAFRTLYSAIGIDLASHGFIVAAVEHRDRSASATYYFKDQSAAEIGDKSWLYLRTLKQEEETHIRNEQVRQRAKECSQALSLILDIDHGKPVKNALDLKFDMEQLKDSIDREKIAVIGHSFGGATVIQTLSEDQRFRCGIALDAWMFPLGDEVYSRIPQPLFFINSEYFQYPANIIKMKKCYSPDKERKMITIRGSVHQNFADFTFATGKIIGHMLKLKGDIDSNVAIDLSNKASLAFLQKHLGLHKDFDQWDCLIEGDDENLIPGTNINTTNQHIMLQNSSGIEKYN
PAFAH1B3 FP inh: PAFAH1B3 (human) inhibition; 340,000 tested, 0.28% active; Q15102; inhibition, % at 3.39 µM; recombinant PAFAH1B3, FP-rhodamine probe, fluorescence polarization;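 active means inhibition above the screen-wide average of all tested compounds plus 3 SD, cut at about 25% in these data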
Target sequence (Q15102 whole entry, looked up): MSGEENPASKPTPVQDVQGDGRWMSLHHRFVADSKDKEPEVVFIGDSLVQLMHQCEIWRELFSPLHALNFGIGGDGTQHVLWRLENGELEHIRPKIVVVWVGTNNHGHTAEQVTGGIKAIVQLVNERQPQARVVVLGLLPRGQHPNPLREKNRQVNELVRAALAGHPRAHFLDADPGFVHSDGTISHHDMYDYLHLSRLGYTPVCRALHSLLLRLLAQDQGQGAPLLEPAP
PP5 inh: PP5 (human) phosphatase inhibition; inhibition, % at 6.7 µM; 320,000 tested, 0.18% active; purified PP5c, OMFP substrate fluorescence; AID 1987; P53041;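 active means inhibition above the campaign's mean inhibition across all tested compounds plus 3 SD, cut at about 9.5% in these data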
Fh CTSL1 inh: cathepsin L1 inhibition, PFM18AAP counter-screen. recombinant F. hepatica cathepsin L1, Z-Leu-Arg-MCA fluorescence. inhibition, % at 5.96 µM. 300,000 tested, 0.49% active;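 active means inhibition above the mean of all tested compounds plus 3 SD, set per screening campaign, cut at about 17% in these data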
PAFAH1B2 FP inh: inhibitors of human PAFAH1B2; P68402; recombinant PAFAH1B2, FP-rhodamine activity probe, fluorescence polarization; inhibition, % at 3.39 µM; 340,000 tested, 1.2% active; AID 492953;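 active means inhibition above the mean of all tested compounds plus 3 SD, cut at about 24% in these data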
PAFAH2 FP conf: confirmation of human PAFAH2 inhibitors; inhibition, % at 3.39 µM; 2,300 tested, 65% active; recombinant PAFAH2, FP-rhodamine activity probe, fluorescence polarization; shares compounds with PAFAH2 FP inh;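 active means mean inhibition over three repeats above a set limit taken from the earlier primary screen, cut at about 30% in these data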;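 further: inhibitor blocks binding of rhodamine activity probe so polarization falls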
Each line names hits and unclear results; the compound was inactive in the other large screens (follow-up assays come after a bar, where shown). Hits are enriched below; roughly 3% of the tested compounds scored in any of these assays.

COc1cc(NC(=O)COc2cc3oc(=O)cc(C)c3cc2Cl)cc(OC)c1OC	none
CC(=O)c1c(C)[nH]c(C(=O)OCC(=O)Nc2ccccc2Cl)c1C	PAFAH2 FP inh 33 | PAFAH2 FP conf inactive
O=C(CSc1nnc(-c2ccc(O)cc2)n1Cc1ccccc1)NNC(=O)c1ccc(Br)cc1	none
COc1ccc(C)cc1NC(=O)c1cc(S(=O)(=O)N2CCCCC2)ccc1N1CCOCC1	none (no result: Fh CTSL1 inh)
O=C(c1cc(S(=O)(=O)N2CCOCC2)c(Cl)cc1Cl)N1CCCC1	none (no result: pPAFAH FP inh, PP5 inh, Fh CTSL1 inh)
CCOc1ccc(NC(=O)COC(=O)CC2CCCCC2)cc1	PAFAH2 FP inh 45 (no result: Fh CTSL1 inh) | PAFAH2 FP conf 41
O=C(NC(=S)Nc1cc(S(=O)(=O)N2CCOCC2)ccc1O)c1ccco1	PAFAH2 FP inh 44 | PAFAH2 FP conf 32
COc1cc(C(=O)OCC(=O)NCCC2=CCCCC2)ccc1OCC(C)C	PAFAH2 FP inh 41 | PAFAH2 FP conf 43
COc1ccc(/C=C/c2nc3ccccc3c(=O)o2)cc1	PAFAH2 FP inh 62 | PAFAH2 FP conf 57
COc1cccc(C(=O)OCC(=O)NCCC2=CCCCC2)c1	PAFAH2 FP inh 38 (no result: PP5 inh, Fh CTSL1 inh) | PAFAH2 FP conf inactive
COc1ccc(N(CC(=O)NC2CCCC2)C(=O)CCC(=O)Nc2nc(C)cs2)cc1OC	none
N#Cc1cccc(NC(=O)CCc2ccc(S(=O)(=O)N3CCOCC3)cc2)c1	none (no result: PP5 inh, Fh CTSL1 inh)
Cc1ccc(C(=O)O/N=C/c2ccc3c(c2)OCO3)cc1	PAFAH2 FP inh 48 | PAFAH2 FP conf 51
CC(C)c1cccc(C(C)C)c1NC(=O)CN(C)C1CCS(=O)(=O)C1 (configuration not stated)	none (no result: Fh CTSL1 inh)
COc1cc(OC)cc(-c2c(-c3cccs3)c3cc(-c4ccc(CN5CCOCC5)cc4)ccc3n2C)c1	none (no result: PP5 inh, Fh CTSL1 inh)
CN(C(=O)COC(=O)c1ccc2c(c1)OCCO2)C1CCCCC1	PAFAH2 FP inh 69 (no result: pPAFAH FP inh, PP5 inh, Fh CTSL1 inh) | PAFAH2 FP conf 61
O=C(OCCc1cc2ccccc2c(=O)o1)c1ccc2c(c1)OCO2	none (no result: Fh CTSL1 inh)
O=C(COC(=O)CCCN1C(=O)c2cccc3cccc(c23)C1=O)Nc1cccc(Br)c1	PAFAH2 FP inh 56 | PAFAH2 FP conf inactive
Nc1nc(-c2ccco2)cs1	none
CN(C)S(=O)(=O)c1ccc(N2CCCC2)c(C(=O)N2CCC(C(N)=O)CC2)c1	none
Cc1cc(NC(=O)CSc2nc(-c3cccs3)nc3ccccc23)no1	none (no result: Fh CTSL1 inh)
O=C(COC(=O)c1ccc(Cl)c(S(=O)(=O)N2CCCC2)c1)NC1CCCC1	PAFAH2 FP inh 41 | PAFAH2 FP conf inactive
CCN1CCN(Cc2c(O)ccc3c2O/C(=C\c2ccc(C)cc2)C3=O)CC1	PAFAH2 FP inh 33 | PAFAH2 FP conf inactive
CCn1nnnc1SCC(=O)N1CCCCC1	none
COc1cc(/C=N/Nc2ccccc2[N+](=O)[O-])cc(OC)c1O	none
Cc1ccc(Nc2nc(N)nc(CSC(=S)N3CCOCC3)n2)c(C)c1	PAFAH2 FP inh 45.7 | PAFAH2 FP conf 41.6
CN(C)S(=O)(=O)c1cccc(COC(=O)c2ccc3c(c2)OCO3)c1	PAFAH2 FP inh 31 | PAFAH2 FP conf inactive
Cc1cc(C(=O)OCC(=O)Nc2cc(S(=O)(=O)N3CCOCC3)ccc2Cl)c(C)o1	PAFAH2 FP inh 35 | PAFAH2 FP conf 31
O=C(Cn1c(=O)sc2ccccc21)Nc1ccc(O)cc1	PAFAH2 FP inh 31 | PAFAH2 FP conf inactive
CCN(CC)S(=O)(=O)c1ccc(C(=O)N2CCc3ccccc32)cc1	none
CCOC(=O)c1c(C)[nH]c(C(=O)OCC(=O)Nc2ccccc2)c1C	PAFAH2 FP inh 34 (no result: Fh CTSL1 inh) | PAFAH2 FP conf 34
O=C1C(=Cc2ccco2)CCC1=Cc1ccco1	PAFAH2 FP inh 56 (no result: pPAFAH FP inh, PP5 inh, Fh CTSL1 inh) | PAFAH2 FP conf inactive
O=C(O)CN1C(=O)/C(=C\c2cc(Br)ccc2OCc2ccc(Cl)cc2)SC1=S	PAFAH2 FP inh 32 (no result: pPAFAH FP inh, PP5 inh, Fh CTSL1 inh) | PAFAH2 FP conf inactive
COc1cccc(/C=C/C(=O)OCC(=O)NCCc2ccccc2)c1	PAFAH2 FP inh 32 | PAFAH2 FP conf inactive
O=C(NC1CC1)c1ccc2c(c1)S(=O)(=O)c1cc(Cl)ccc1C2=O	none (no result: PAFAH2 FP inh, PAFAH1B3 FP inh, Fh CTSL1 inh, PAFAH1B2 FP inh)
O=C(COC(=O)C1CCCCC1)NCc1ccc(Cl)cc1	none (no result: PP5 inh, Fh CTSL1 inh)
O=C1N=C(N2C=CC(=C3C=CNC=C3)C=C2)/C(=C/N=NC(=O)c2ccccc2)S1	none
COc1ccc(C(=O)OCC(=O)NC(C)CCc2ccccc2)c(OC)c1 (configuration not stated)	PAFAH2 FP inh 49 | PAFAH2 FP conf inactive
COc1cccc(CN(C)C(=O)c2ccc(S(=O)(=O)Nc3ccccc3F)cc2)c1OC	none (no result: pPAFAH FP inh, PP5 inh, Fh CTSL1 inh)
COc1cc(C(=O)OCC(=O)N2CCCCC2C)ccc1OCc1c(C)noc1C (configuration not stated)	PAFAH2 FP inh 32 | PAFAH2 FP conf inactive
COc1cc(C(=O)OCC(=O)NC2CCCCC2)cc(OC)c1OC	PAFAH2 FP inh 41 (no result: PP5 inh, Fh CTSL1 inh) | PAFAH2 FP conf inactive
O=C(COC(=O)c1ccncc1)Nc1ccccc1	none
Cc1ccc(NC(=O)COC(=O)c2cc(Cl)ccc2[N+](=O)[O-])cc1	PAFAH2 FP inh 56 | PAFAH2 FP conf 38
N#Cc1ccccc1NC(=O)COC(=O)c1ccc2c(c1)OCCO2	PAFAH2 FP inh 73.1 | PAFAH2 FP conf 69.1
O=C(CCC(NC(=O)OCc1ccccc1)C(=O)OCC(=O)N1CCCCC1)OCC(=O)N1CCCCC1 (configuration not stated)	PAFAH2 FP inh 53 | PAFAH2 FP conf 48
CC(C)(C)c1ccc(S(=O)(=O)N2CC(C(=O)O)Oc3ccc(Cl)cc32)cc1 (configuration not stated)	PAFAH2 FP inh 34.1 | PAFAH2 FP conf inactive
O=C(COC(=O)/C=C/c1ccc2c(c1)OCO2)Nc1ccccc1	PAFAH2 FP inh 79 | PAFAH2 FP conf 81
O=C(O)c1cc(S(=O)(=O)Nc2cccc(S(=O)(=O)N3CCCC3)c2)ccc1Cl	none (no result: pPAFAH FP inh, PP5 inh, Fh CTSL1 inh)
O=C(Nc1cc(Cl)ccc1O)C1CC(c2ccccc2Cl)=NO1 (configuration not stated)	PAFAH2 FP inh 32.8 (no result: pPAFAH FP inh, PP5 inh, Fh CTSL1 inh) | PAFAH2 FP conf inactive
O=C1c2ccccc2-n2c1nc1ccccc1c2=O	PAFAH2 FP inh 32 | PAFAH2 FP conf inactive
COc1ccc(S(=O)(=O)N(C)C[C@H]2Oc3c(NC(=O)CCC(F)(F)F)cccc3C(=O)N([C@H](C)CO)C[C@@H]2C)cc1	none (no result: PP5 inh, Fh CTSL1 inh)
CCN(CC)S(=O)(=O)c1ccc2c(c1)nc(CCC(=O)OCC(=O)N1CCc3ccccc31)n2C	PAFAH2 FP inh 71 | PAFAH2 FP conf 82
O=C(COC(=O)C1CC1)Nc1ccc2c(c1)OCO2	PAFAH2 FP inh 67 | PAFAH2 FP conf 54
CCCCN(C(=O)CCCc1nc2ccccc2s1)c1c(N)n(CC(C)C)c(=O)[nH]c1=O	none (no result: Fh CTSL1 inh)
O=C1CSC(=S)N1Nc1ccccc1	none (no result: pPAFAH FP inh, PP5 inh, Fh CTSL1 inh)
CC1CCCCN1C(=O)/C(=C\c1ccccc1)c1ccccc1 (configuration not stated)	PAFAH2 FP inh 38 | PAFAH2 FP conf inactive
O=C(COC(=O)c1ccccc1Br)NCc1cccs1	none (no result: PP5 inh, Fh CTSL1 inh)
